Assay outcomes (PubChem BioAssay)
D2 PAM-1 – Beta-Arrestin HTS for Positive Allosteric Modulators of the Human D2 Dopamine Receptor: Potentiators | D(2) dopamine receptor (Homo sapiens), P14416 | hit rate 0.23% among 360,000 | potentiation, % (no concentration beside the values) | AID 624464, 2012 | DiscoveRx D2 beta-arrestin cells, luminescence, 90 min; 100% = 57 uM dopamine signal; in the data active = potentiation above about 50%; inconclusive = mostly about 30% to 49%
Target sequence (P14416 whole entry, looked up): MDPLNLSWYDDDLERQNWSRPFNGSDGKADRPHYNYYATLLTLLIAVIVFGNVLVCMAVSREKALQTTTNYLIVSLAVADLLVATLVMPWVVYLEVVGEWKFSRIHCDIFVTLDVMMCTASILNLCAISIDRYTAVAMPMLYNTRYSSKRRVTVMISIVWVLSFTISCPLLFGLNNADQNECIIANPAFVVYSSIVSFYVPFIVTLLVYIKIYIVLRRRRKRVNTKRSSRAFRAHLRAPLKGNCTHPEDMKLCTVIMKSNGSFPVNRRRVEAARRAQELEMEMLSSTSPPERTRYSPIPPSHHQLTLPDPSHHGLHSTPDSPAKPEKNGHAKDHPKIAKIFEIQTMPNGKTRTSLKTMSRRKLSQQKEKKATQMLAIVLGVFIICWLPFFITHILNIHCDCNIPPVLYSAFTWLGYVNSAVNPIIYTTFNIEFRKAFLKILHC
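PathHunter beta-arrestin assay in DiscoveRx D2 cells. Compounds were added with an EC20 of dopamine (50 nM final) for 90 min at 37 deg C. Luminescence was read 1 h after detection reagent, with 57 uM dopamine as the EC100 control.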
D2 PAM-2 – HTS Assay for Positive Allosteric Modulators of the Human D2 Dopamine Receptor: Primary Screen for Potentiators; D(2) dopamine receptor (Homo sapiens), P14416; HEK293 T-REx D2, calcium flux, EC20 dopamine potentiation; potentiation, % at 10 µM; hit rate 0.34% among 340,000;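 active = potentiation over 3 SD above the plate norm, cut at about 30% in these data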; note: 0% is about no effect
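Potentiation of an EC20 dopamine calcium response measured kinetically over 180 s, after a preceding 180 s compound-only read flagging agonists. Cells: inducible Hek293 Trex D2 line, 4000/well, cultured overnight at 30 C before dye loading.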
D2 ag-1 – Beta-Arrestin HTS for Positive Allosteric Modulators of the Human D2 Dopamine Receptor: Agonists. hit rate 0.084% among 360,000. activation, % (test concentration not listed). DiscoveRx PathHunter D2 beta-arrestin, luminescence, 90 min; 100% = 57 uM dopamine signal; in the data active = activation above about 40%; inconclusive = between about 15% and that limit
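DiscoveRx PathHunter D2 beta-arrestin cells (2,100/well) attached overnight, then compound-stimulated 90 min at 37 C in HBSS/10 mM HEPES/0.1% Tween-20 buffer; beta-galactosidase complementation read by luminescence after 1 h at ambient temperature. Dopamine 57 uM final (EC100) as control.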
D2 antag – HTS Assay for Allosteric Antagonists of the Human D2 Dopamine Receptor: Primary Screen for Antagonists. inhibition, % at 10 µM. HEK293 TREx D2 cells, calcium flux, dopamine EC80. AID 485344, 2010. D(2) dopamine receptor (Homo sapiens), P14416. hit rate 2% among 340,000; in the data active = inhibition above about 30%; inactive = below that, where a call was filed; note: 0% is about no effect
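Overnight-induced (tetracycline, 30 C) HEK293 T-REx cells carrying force-coupled D2 receive a no-wash calcium dye, then compound, then EC80 dopamine at 180 s; signals are read kinetically throughout.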
D2 ag-2 – HTS Assay for Allosteric Agonists of the Human D2 Dopamine Receptor: Primary Screen for Agonists; AID 485358, 2010; activation, % at 2 µM; hit rate 0.53% among 340,000; HEK293 T-REx D2 cells, calcium flux agonist mode;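 active = activation over 3 SD above normal in the single-dose calcium agonist read, cut at about 30% in these data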; note: 0% is about no effect
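In this primary screen, compounds producing a positive calcium signal within 180 s of addition to tetracycline-induced, force-coupled HEK293 Trex D2 cells are flagged; cells are dye-loaded with a no-wash calcium kit beforehand.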
D3 arrestin ag – qHTS of D3 Dopamine Receptor Agonist: D3 Dopamine Receptor B-arrestin Agonist Confirmatory Assay. DiscoveRx D3 beta-arrestin cells, luminescence, 90 min. AID 720506, 2013. Potency, µM (series often up to 76.9 µM), without a hit: at the top dose activation, hits mostly activators. shares compounds with D2 ag-2. hit rate 4% among 2,300;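 note: potency is the fitted concentration of half-maximal effect; 100% = dopamine control response; nearly all actives have a fitted effect of over 70% in size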
D2 ag-3 – qHTS of D3 Dopamine Receptor Agonist: D2 Dopamine Receptor B-arrestin Agonist Counterscreen; hit rate 5.9% among 2,300; shares compounds with D2 ag-2; Potency, µM (doses to about 76.9 µM), without a hit: at the top dose activation, usual class: activators; DiscoveRx PathHunter D2 beta-arrestin, luminescence, 90 min; response scale: percent relative to full dopamine signal; AID 720507, 2013; note: potency is the fitted concentration of half-maximal effect; % of control where 0% means no effect; nearly all actives have a fitted effect of over 70% in size
* marks the source's active call; other numbers are inactive results. Rows were chosen to be rich in hits. Some 2.4% of all compounds tested hit in one or more screens of this group. Unless noted, calls come from the whole dose curve; as a rule, active = well fitted activation curve with a large enough effect; inconclusive = small, poorly fitted or top-dose-only effect; inactive = flat fitted curve, though single readings scatter.

Results for O=C(NC1CCCCC1)c1cccc2c1C(=O)c1ccc(N3CCCC3)cc1S2(=O)=O ?
D2 PAM-1: -7.7; D2 ag-1: -2.2

How did CCOC(=O)c1ccccc1NC(=O)N1CCCn2nc(C)cc21 do in these assays?
D2 PAM-2: -9.5; D2 ag-2: -1.8

How did COc1cc(C2c3[nH]c4ccccc4c3CC3COC(=O)N32)cc(OC)c1O (stereo not given) do in these assays?
D2 PAM-1: -16.0; D2 ag-1: 0.6

Results for C=CCn1c(-c2ccc(OC)cc2)csc1=Nc1c(C)n(C)n(-c2ccccc2)c1=O ?
D2 PAM-1: -25.3; D2 PAM-2: -15.2; D2 ag-1: inconclusive; D2 antag: 53.6*; D2 ag-2: 66.7*; D3 arrestin ag: -7.7%; D2 ag-3: inconclusive

Results for C=CCNCc1cccn1-c1ccccc1 ?
D2 PAM-1: -9.4; D2 PAM-2: -4.8; D2 ag-1: 1.6; D2 antag: -8.0; D2 ag-2: 2.9; D3 arrestin ag: -8.7%; D2 ag-3: 0.4%

How did CSc1c(CC(=O)NCCO)n(C)c2ccccc12 do in these assays?
D2 PAM-1: 2.3; D2 PAM-2: 2.6; D2 ag-1: -0.3; D2 antag: 1.9; D2 ag-2: 0.2

What do the screens show for `COc1ccc(C2CC(C(F)(F)F)n3nc(C(=O)NCc4c(C)nn(C)c4C)c(Cl)c3N2)cc1` (stereo not given)?
D2 PAM-1: 21.9; D2 PAM-2: -6.4; D2 ag-1: 5.4; D2 antag: 15.9; D2 ag-2: -0.7

Results for O=C(NCCN1CCCC1)c1ccc2c(c1)N(Cc1ccc(F)cc1)C(=O)c1ccccc1S2=O (stereo not given) ?
D2 PAM-1: -7.5; D2 PAM-2: 8.2; D2 ag-1: -1.4; D2 antag: -5.0; D2 ag-2: 0.6

Results for N#CC(C(=O)OCc1ccccc1)c1nc2ccccc2nc1N1CCOCC1 (stereo not given) ?
D2 PAM-1: -5.4; D2 PAM-2: 8.4; D2 ag-1: -7.8; D2 antag: 24.4; D2 ag-2: 4.8; D3 arrestin ag: -25.4%; D2 ag-3: -6.7%

What do the screens show for `Cc1cccc2sc(NC(=O)CSCc3ccccc3)nc12`?
D2 PAM-1: -17.3; D2 PAM-2: -22.5; D2 ag-1: -2.6; D2 antag: -13.0; D2 ag-2: 43.8*; D3 arrestin ag: -3.7%; D2 ag-3: 4.5%

What do the screens show for `CN(Cc1ccccc1)C(=O)c1ccc(NC(=O)Cc2cccc(NC(=O)C3CCCN(C(=O)C4CCC4)C3)c2)cc1` (stereo not given)?
D2 PAM-1: -14.4; D2 PAM-2: 8.5; D2 ag-1: -3.0; D2 antag: -3.9; D2 ag-2: 0.6; D3 arrestin ag: -2.8%; D2 ag-3: 5.7%

What do the screens show for `O=C(O)COCC(=O)Nc1ccc(OCCc2ccccc2)cc1`?
D2 PAM-1: -2.7; D2 PAM-2: -4.4; D2 ag-1: -2.3; D2 antag: -0.2; D2 ag-2: -0.3; D3 arrestin ag: -3.6%; D2 ag-3: 2.4%

Results for CCN(c1cccc(C)c1)S(=O)(=O)c1ccc2c(c1)CCN2C(C)=O ?
D2 PAM-1: -35.8; D2 PAM-2: -15.2; D2 ag-1: -0.7; D2 antag: 1.5; D2 ag-2: -0.5

What do the screens show for `O=C(CSc1nc2ccccc2nc1Cc1ccc(F)cc1)Nc1ccc2c(c1)OCO2`?
D2 PAM-2: -4.0; D2 ag-2: 2.8

What do the screens show for `CN(Cc1ccccc1)C(=O)c1[nH]cnc1C(=O)NCCCCCNC(=O)OC(C)(C)C`?
D2 PAM-1: -18.5; D2 PAM-2: 7.2; D2 ag-1: -1.8; D2 antag: -8.3; D2 ag-2: -0.6; D3 arrestin ag: -5.3%; D2 ag-3: 3.7%

Results for COc1cccc(N2C(=O)C(CC(=O)Nc3ccc(F)cc3)N(CCC3=CCCCC3)C2=O)c1 (stereo not given) ?
D2 PAM-2: -27.2; D2 ag-2: 0.8

What do the screens show for `Cc1ccc(C2(C)NC(=O)N(CCOc3ccccc3)C2=O)cc1` (stereo not given)?
D2 PAM-1: 8.9; D2 PAM-2: -5.1; D2 ag-1: -4.1; D2 antag: -12.3; D2 ag-2: 0.3

How did c1cnc(N2CCN(c3ncc4c(n3)CCNC4)CC2)nc1 do in these assays?
D2 ag-2: -1.1

Results for O=C(NCCNC(=O)c1ccc(-c2cccc(Cl)c2)o1)c1cnccn1 ?
D2 PAM-1: -13.9; D2 ag-1: 1.8

Results for CCC1CCc2nc3sc(C(=O)Nc4ccc(F)cc4F)c(N)c3cc2C1 (stereo not given) ?
D2 PAM-2: -9.5; D2 ag-2: 0.5

How did COc1cccc(CN2CCC(C(=O)N3CCN(c4ccccc4F)CC3)CC2)c1 do in these assays?
D2 PAM-1: -10.3; D2 PAM-2: -7.9; D2 ag-1: 1.8; D2 antag: 1.0; D2 ag-2: 26.3; D3 arrestin ag: 3.1%; D2 ag-3: 16.2%

Results for COc1ccc(CN2CCc3c(c(=O)n4ncc(C(=O)N5CCN(c6ccccc6OC)CC5)c4n3C)C2)cc1 ?
D2 PAM-2: 0.0; D2 ag-2: 0.8

What do the screens show for `COc1ccc(/C=N/Nc2nnc(-c3ccccc3)c(=O)[nH]2)cc1`?
D2 PAM-1: -6.6; D2 PAM-2: -21.0; D2 ag-1: 1.8; D2 antag: -20.7; D2 ag-2: 59.9*; D3 arrestin ag: 6.5%; D2 ag-3: 1.7%

Results for O=C(NCc1ccc(F)cc1)c1ccc2c(=O)n3c(nc2c1)CCCCC3 ?
D2 PAM-1: -0.4; D2 PAM-2: -0.9; D2 ag-1: -0.7; D2 antag: -4.1; D2 ag-2: -0.6

What do the screens show for `COC(=O)c1ccc(/C=C(\C#N)C(=O)NC(C)c2ccccc2)cc1` (stereo not given)?
D2 PAM-1: -9.1; D2 PAM-2: 10.0; D2 ag-1: -6.9; D2 antag: 8.1; D2 ag-2: -0.8
